In ChEMBL document CHEMBL3988442, “University of Dundee, Small-Polar-MMV Screening Library” (2021):
The whole screen tested about 48,000 compounds, of which about 13,000 (27%) showed an effect of 50% or more. The list shows a part of the results.

system: Wolbachia pipientis; assay: Anti-Wolbachia Cell-Based Screen; assay type: functional; design: scale not given: in the data most compounds retested in dose-response had high values; conditions: 5 µM

Row | Structure (SMILES) | Percent Effect [%]
1 | CCOc1ccccc1C(CC(=O)Nc1nc(C)cs1)NC(C)=O (stereo unspecified) | 0.8837
2 | CN1CCC2(Cc3ccccc3CN(C(=O)c3ccc(Cl)cc3)C2)C1 (stereo unspecified) | 111.1
3 | CCOCc1cccc(NCc2c[nH]nc2-c2cccnc2)c1 | -7.599
4 | Cc1cc(NCc2cccnc2)n2nc(C)cc2n1 | 12.04
5 | Cc1nnc(-c2cccc(C#N)c2)n1C1CCN(C2CC2)C1=O (stereo unspecified) | 99.28
6 | Cc1nc(N2CCCC2)nc2c1CN(C(=O)c1ccco1)CC2 | 4.912
7 | CC1CCCCN1CCNC(=O)NCc1ccc(C#N)cc1F (stereo unspecified) | 4.831
8 | O=C(Cc1ccc(-c2ccccc2)cc1)N1CCOCC(O)C1 (stereo unspecified) | -43.76
9 | CC(C)Oc1ccccc1CNC(=O)N(C)C(C)CS(C)(=O)=O (stereo unspecified) | -10.62
10 | Cc1nn(C)c(N(C)C)c1CNCC(O)COc1ccccc1.Cl (stereo unspecified) | -3.331
11 | COc1cc(F)ccc1-c1cc(N)ccn1 | -8.193
12 | Cc1nn(C)c(Cl)c1C(=O)NCC1(C(N)=O)CCOCC1 | 99.78
13 | O=C(NCCC1CN(C2CCCC2)CCO1)c1c[nH]c(=O)[nH]c1=O (stereo unspecified) | 104.1
14 | CCOC(=O)c1nnc2ccccc2c1N1CCOC(C)(C)C1 | 7.014
15 | Cc1cc(=O)n2nc(Oc3cc(Cl)cc(Cl)c3)sc2n1 | 108.5
16 | CCC(C(=O)NCc1ccncc1)N(c1cccc(C)c1)S(C)(=O)=O (stereo unspecified) | -0.3468
17 | Cc1cnn(C2CCCN(C(=O)CCNS(C)(=O)=O)C2)c1 (stereo unspecified) | 109.1
18 | CC(=O)Nc1nc(CN2CCOC(Cn3cc(C)cn3)C2)cs1 (stereo unspecified) | 2.495
19 | Cc1cc(C)nc(NC2CC(=O)N(C(C)(C)C)C2)n1 (stereo unspecified) | -13.08
20 | Cn1nc2c(cc1=O)CN(CC(=O)Nc1cc(C(C)(C)C)no1)CC2 | 4.087
21 | CCN(C(=O)c1ccc2nnc(C3CCN(CCOC)C3)n2c1)C(C)C.O=C(O)C(F)(F)F (stereo unspecified) | 2.172
22 | Cc1ccc(CN2CCC3(CC2)C(=O)N(CC(C)C)CCN3C)o1.O=C(O)C(F)(F)F.O=C(O)C(F)(F)F | -29.49
23 | Cc1cc(-c2cnc(NC3CC3)nc2-c2ccoc2)on1 | 98.24

Row | Structure (SMILES) | Percent Effect [%]
24 | c1cc(CN2CCCn3nnc(COCC4CC4)c3C2)ccn1 | -2.908
25 | Cc1cc(-c2cnc(N3CCSCC3)nc2-c2ccc(C)s2)on1 | 126.2
26 | Cc1cnn(CC2CCCN2c2ncnc3ccccc23)c1 (stereo unspecified) | -22.63
27 | CC(NS(C)(=O)=O)C(=O)N(C)Cc1csc(-c2cccs2)n1 (stereo unspecified) | -6.188
28 | COCCN(C)C(=O)c1nc2c(s1)CCCN2c1ccc(C)nn1 | 96.15
29 | Cn1cc(N2CCN(c3ccc(C#N)cc3Br)CC2=O)cn1 | -23.45
30 | COc1cccc(SCC(=O)N2CCC(N3CCCC(O)C3)CC2)c1 (stereo unspecified) | 2.194
31 | O=C(O)Cn1nc(-c2ccccc2F)ccc1=O | 139.2
32 | COc1ccc(F)cc1C(C(=O)O)N1CCSCC1 (stereo unspecified) | -3.942
33 | c1ccc(CN(Cc2cccc3cnccc23)CC2CCCO2)nc1 (stereo unspecified) | 15.94
34 | CCCNC(=O)CN1CCC(C(=O)Nc2cnn(CC)c2)CC1 | 2.919
35 | CCS(=O)(=O)c1ncc(CN2CCOCC2)n1CCCc1ccccc1 | 6.125
36 | Cc1ncc2c(n1)C1(CCN(C(=O)C(C)C)CC1)OCC2.Cl | 141.2
37 | CCC1CN(CC(=O)NC(C)C)CCO1 (stereo unspecified) | -17.56
38 | Cc1cnccc1N1CCCN(C(=O)CCCS(N)(=O)=O)CC1 | 5.967
39 | Cc1nn(CC(C)C)c(N(C)C)c1CNCc1ccc(CO)c(F)c1 | 108.6
40 | Cc1cc(C(=O)N2C[C@@H](C(=O)O)[C@H](C(C)C)C2)cs1 | 38.77
41 | COc1ccccc1C1CNC(=O)c2nc(-c3nccn3C)[nH]c2C1 (stereo unspecified) | 6.875
42 | CCCn1nc2c(cc1=O)CN(CC1CCCCO1)CC2 (stereo unspecified) | -1.903
43 | Cc1cc(C)n(-c2ccc(N3CCC4(CC3)OCCO4)nc2)n1 | 6.34
44 | CNC(=O)C1CCN(c2nc3nc[nH]c(=O)c3s2)CC1 | 82.12
45 | COc1cccc2cc(CNCc3ccnc(N4CCOCC4)c3)oc12 | -10.04
46 | c1cc2nc(C3CCNCC3)nn2cc1NC1CCC1 | 109.6

Row | Structure (SMILES) | Percent Effect [%]
47 | CCc1noc(CNc2c(F)cccc2-n2cccn2)n1 | -15.19
48 | CC[C@@H](C)[C@@H](N)C(=O)Nc1cccc(-c2cnc(NCCO)nc2)c1 | 122.5
49 | CCC(CO)N(Cc1cccs1)C(=O)CNS(=O)(=O)c1cccs1 (stereo unspecified) | 5.395
50 | CC(C)c1ncc(CN2CCC(c3n[nH]cc3C(=O)N(C)C)C2)cn1 (stereo unspecified) | 128.3
51 | O=C(CC1COCCN1)NCCc1nc(Cc2ccccc2)no1 (stereo unspecified) | 18.61
52 | CNS(=O)(=O)c1cc(C(=O)NC2COc3ccccc3C2)ccc1OC (stereo unspecified) | -1.094
53 | CN(C)c1ncccc1CNC(=O)N1CCN(C)c2ccccc2C1 | -11.25
54 | Cc1c(Cl)c(C(=O)N2CC(c3cccnc3)C2)nn1C | 11
55 | CN1CCC2(CC1)CN(CC1CC1)CC21CCNC1=O.O=C(O)C(F)(F)F.O=C(O)C(F)(F)F (stereo unspecified) | -40.68
56 | O=C(c1ccc[nH]1)N1CCC2(CC1)COCCN(c1nccs1)C2 | 4.422
57 | CC(C)N(C)Cc1nnc2n1CCCN(C(=O)c1ccco1)C2 | 10.89
58 | CCc1nnc2n1CCN(Cc1csc(-c3ccccc3)n1)C2 | -8.809
59 | CCn1nc(C)cc1C(=O)NCc1noc(C(C)(C)C)n1 | 104.1
60 | COCc1nc(C(=O)NS(=O)(=O)c2ccc(C)c(C)c2)cs1 | -2.372
61 | Cc1ccc(NC(=O)c2nc3c(s2)CCCN3C(=O)C2CC2)cn1.O=C(O)C(F)(F)F | 7.338
62 | CC(=O)Nc1nc(CN2CCn3c(C)nnc3C2)cs1 | 106.6
63 | CC(C)N1C[C@@H](CO)[C@H](c2ccccc2)S1(=O)=O | 103.9
64 | COc1cccc(OCC2CCCN(C(=O)CCn3ccnc3)C2)c1 (stereo unspecified) | -97.21
65 | O=C(Nc1ncc[nH]1)c1cc(-c2cccnc2)n[nH]1 | 118.3
66 | COCCN1C[C@H]2[C@@H](C1)N(C(=O)c1cccs1)CC[C@H]2OC | -4.854
67 | Cc1noc(CCCC(=O)Nc2ncccc2Br)n1 | -19.61
68 | O=C(O)C(F)(F)F.O=C(O)C(F)(F)F.O=C1CC[C@]2(CC[C@@H](NC3CCOC3)CC2)N1Cc1ccncc1 (stereo partly specified) | -47.26
69 | c1ccc(CNC[C@H]2Cn3ccnc3CO2)cc1 | -10.94

Row | Structure (SMILES) | Percent Effect [%]
70 | CC(=O)NCCCC(=O)N1CCC(Sc2cccc(C)c2)CC1 | 104.7
71 | Cc1cc(C(F)(F)F)nc(C2CCCN2S(C)(=O)=O)n1 (stereo unspecified) | 108.4
72 | CN(C)Cc1ccc(C2CCCCN2C(=O)c2cc(C3CC3)n[nH]2)cc1 (stereo unspecified) | 2.856
73 | O=C(C1CCCOC1)N1CCCc2ccccc21 (stereo unspecified) | -6.498
74 | CCCS(=O)(=O)N1CCOC2(COCCN(C(C)=O)C2)C1 (stereo unspecified) | -8.657
75 | N#Cc1ccc(N2CCCC3(CCN(c4cccnc4)CC3)C2)cc1.O=C(O)C(F)(F)F | 32.72
76 | O=C(Nc1ccccn1)C1CCN(Cc2cccc3c2OCCO3)CC1 | 88.18
77 | Cc1nn(C)c(C)c1C1CCCN1C(=O)Cc1cn2ccsc2n1 (stereo unspecified) | 10.74
78 | CCS(=O)(=O)N1CCC2(CC1)CN(C(=O)N(C)C)Cc1ccccc12 | -41.7
79 | Cc1nc2n(n1)CC(NCc1nc(-c3cccnc3)no1)CC2 (stereo unspecified) | -5.692
80 | CNS(=O)(=O)c1cccc(C(C)NCc2ccc(F)c(F)c2)c1 (stereo unspecified) | 18.96
81 | Cc1nc(Nc2ccc(Cl)cn2)sc1C(=O)NC(C)C | 4.933
82 | CS(=O)(=O)N1CCC(O)(Cn2c(C3CC3)nc3ccccc3c2=O)CC1 | -5.897
83 | O=C(Cc1cccc(F)c1)NCCNCC1CNc2ccnn2C1 (stereo unspecified) | 0.2613
84 | CC(C)(C)n1ncc2c1NC(=O)CC2c1ccc(OCC(N)=O)cc1 (stereo unspecified) | -0.952
85 | CC(=O)NC1CCCN(Cc2ccc(OCc3ccccn3)cc2)C1 (stereo unspecified) | -5.429
86 | CCOc1c(Cl)cccc1NCc1cc(C)on1 | 3.225
87 | CCOCC(=O)N1Cc2nccn2CC(CN(C)C)C1 (stereo unspecified) | 110.3
88 | CCS(=O)(=O)N1CCc2nc(N3CCCC3)nc(N(C)C)c2CC1 | 3.292
89 | O=C(NC(C1CC1)C1CC1)c1cccc[n+]1[O-] | 1.029
90 | c1cnc(N2CCC3(CCCN(CC4CCCCC4)C3)C2)cn1 (stereo unspecified) | 13.44
91 | COCCNc1ccccc1CNC(=O)C1CCCOC1 (stereo unspecified) | -2.92
92 | Cc1ccc(OCC(=O)NCC(C)C)nc1 | 0.1298

Row | Structure (SMILES) | Percent Effect [%]
93 | COCCCc1nc(-c2ccc(S(=O)(=O)N3CCCC3)cc2)cs1 | 23.72
94 | Cn1c(Cl)cnc1CN1CCCC1c1ccc2c(c1)OCCO2 (stereo unspecified) | -20.61
95 | O=C(C1CCOCC1)N1CC[C@@H](O)[C@@H]1Cc1ccccc1 | 90.42
96 | CCC(CNC(=O)c1ccco1)N1CCc2ccccc2C1 (stereo unspecified) | 8.519
97 | CCOCc1ccc(NC(=O)NC2CCCn3nc(CC)nc32)cc1 (stereo unspecified) | -7.286
98 | CCOc1ccc(CN2CC[C@@](C)(O)[C@@H](Cc3ccccc3)C2)cn1 | 4.384
99 | Cc1noc(CCNC(=O)C2CSCN2C(=O)C2CCCC2)n1 (stereo unspecified) | 1.723
100 | O=C(NCCC(=O)N1CCCc2ccccc21)c1c(O)cc(F)cc1F | 3.729
101 | CN(Cc1ccc(-n2cccn2)cc1)c1nc(N)nc2c1CCNCC2 | 3.985
102 | CC(C)CN1CCN(C(=O)c2cc(=O)c3ccccc3[nH]2)CC1 | -0.8051
103 | CCn1cc(CN2CCc3nc(N4CCOCC4)nc(O)c3CC2)cn1 | -4.464
104 | COc1ccc(Br)c(C(=O)NCCNc2ccc(C(F)(F)F)cn2)c1 | 2.511
105 | O=C(O)C(F)(F)F.O=C(O)C(F)(F)F.c1cn2c(n1)CN(C1CCOCC1)CC(CN1CCCC1)C2 (stereo unspecified) | -10.3
106 | CC(C)c1cccc(-n2cc(O)c(C(=O)NCCC(=O)N(C)C)n2)c1 | -3.512
107 | Cc1cccc(C(C(=O)N(C)Cc2cc(C)no2)N(C)C)c1 (stereo unspecified) | -11.12
108 | O=S(=O)(C1CC1)N1CCC2(CCCN(c3ncc(F)cn3)C2)C1 (stereo unspecified) | -1.558
109 | CCC1CN(C(=O)c2ccc(O)cn2)CCC(=O)N1Cc1ccccc1 (stereo unspecified) | -29.96
110 | Cc1cnn(CCNCc2nnc(-c3ccccc3)o2)c1 | 127.3
111 | CCN1CCN(C(=O)c2ccc3c(c2)OCC(=O)N3)[C@H]2CS(=O)(=O)C[C@H]21 | -0.2208
